The values that follow come from the supplement of paper PMC7156485.

± gives the standard deviation of the averaged measurements.
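For H1.0 immunofluorescence intensity relative to DMSO in this document: TDF is a line of transformed human dermal fibroblasts of mesenchymal origin.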
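For cell number relative to DMSO in this document: TDF denotes transformed human dermal fibroblasts of mesenchymal origin.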

In the first test the test system is TDF. The test is described as follows: cell number relative to DMSO (% of DMSO); higher = more cells (less growth inhibition / toxicity). Conditions: concentration: 10 µM; 24 h. Put shortly:
(§1)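 After 24 h at 37 °C with compounds at 10 µM, in triplicate, HCC1569 and TDF cells were fixed with 3.7% formaldehyde. Immunostaining used a rabbit anti-H1.0 antibody and an AlexaFluor 647 secondary, with DAPI, and six fields per well were imaged at ×10. H1.0 nuclear intensity or cell number is presented as percent of the plate control, from the median of replicates, with HCC1569 values smoothed for positional effects.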
`CCCNC(C)C(=O)Nc1ccccc1C.Cl` (stereo not drawn) [Prilocaine hydrochloride] gave a cell number of 107.
The compound `COc1ccc(Cl)cc1C(=O)NCCc1ccc(S(=O)(=O)NC(=O)NC2CCCCC2)cc1` [Glyburide] returned a cell number of 102.
Compound `Cc1nc(Nc2ncc(C(=O)Nc3c(C)cccc3Cl)s2)cc(N2CCN(CCO)CC2)n1` [Dasatinib] registered a cell number of 93.4.
Same read-out and setting: the figure for `NCCCCC(NC(CCc1ccccc1)C(=O)O)C(=O)N1CCCC1C(=O)O` (stereo not drawn) [Lisinopril] is 99.8.
The same measure, in the same setting: for `CC(=O)O.CSC(N)=NCCCC(N)C(=O)O` [S-Methyl-L-thiocitrulline acetate] the value was 108.
Same read-out and setting: for `CCCCCC=CCC=CCC=CCCCCCCC(=O)O` [8(Z), 11(Z), 14(Z)-Eicosatrienoic Acid] the value was 101.
The compound `Nc1nc(=O)c2ncn(COC(CO)CO)c2[nH]1` [Ganciclovir] gave a cell number of 99.6 ± 5.2.
The same measure, in the same setting: for `CN(C)CCC=C1c2ccccc2COc2ccccc21.Cl` [Doxepin hydrochloride] the value was 95.2; for `Nc1ncnc2n[nH]c(Nc3ccc(F)cc3)c12`, 102.
Same read-out and setting: the figure for `Br.CN1CCc2cc(O)c(O)cc2C(c2ccccc2)C1` (stereo not drawn) is 98.2.
On the same count and under the same terms, the figure for `Oc1cc(O)c2c(c1)OC(c1ccc(O)c(O)c1)C(O)C2` (single isomer, unassigned; (+)) [(+)-Catechine] is 105.
`O=C(O)c1cc(N(Cc2ccccc2O)Cc2cc(O)ccc2O)ccc1O` [Lavendustin A] yielded a cell number of 89.4.
On the same count and under the same terms, for `CCC=CCC=CCC=CCC=CCC=CCCCC(=O)O` the value was 102; for `CC(C)(S)[C@H](N)C(=O)O` [L-Penicillamine], 102; for `CC(C)C1C2CCC(C2)C1N.Cl` (stereo not drawn), 105.
The same measure, in the same setting: the figure for `C=CCN1CCc2cc(O)c(O)cc2C(c2ccccc2)C1` (racemic) is 108.
Same read-out and setting: the figure for `O=c1sn(-c2cccc3ccccc23)c(=O)n1Cc1ccccc1` [4-benzyl-2-(1-naphthyl)-1,2,4-thiadiazolidine-3,5-dione] is 90.9; for `C=CC(N)CCC(=O)O` (racemic) it is 99.
As for `CCCCCCCCCCCCCCCCC(=O)O` [Heptadecanoic acid], the cell number was 94.9.
The same measure, in the same setting: for `Cl.NC(N)=NCCNS(=O)(=O)c1cccc2cnccc12` [HA-1004 hydrochloride] the value was 116; for `CN(CC=CC#CC(C)(C)C)Cc1cccc2ccccc12.Cl`, 105.
Same read-out and setting: the figure for `Cc1cn[nH]c1.Cl` [4-Methylpyrazole hydrochloride] is 102.
Same read-out and setting: the figure for `CCCCCC=CCC=CCC=CCC1OC1CCCC(=O)O` (stereo not drawn) [5,6-Epoxyeicosatrienoic acid] is 108; for `CCCCCCCCCCCCCC(=O)NC(C)C(O)c1ccccc1` [D-erythro MAPP] it is 99.8; for `Cc1onc(-c2ccccc2)c1C(=O)NC1C(=O)N2C1SC(C)(C)C2C(=O)[O-]` (stereo not drawn) [Oxacillin] it is 105.
The compound `CC(Cc1ccc(O)c(O)c1)(NN)C(=O)O.O` (stereo not drawn) [Carbidopa.H2O] returned a cell number of 107.
The same measure, in the same setting: for `O=c1onc2cnc3ccccc3n12` the value was 97.5; for `CN(C)NN=C1N=CN=C1C(N)=O` [Dacarbazine], 102; for `OCc1ccc(-c2nn(Cc3ccccc3)c3ccccc23)o1`, 106.
Regarding `COc1ccc2c(c1)c(CC(=O)O)c(C)n2Cc1ccc(F)cc1` [1-(4-Fluorobenzyl)-5-methoxy-2-methylindole-3-acetic acid], the cell number was 95.2.
In turn, `O=C(O)CCCCC=CCC(O)C=CC=CC=CC(O)CCCC(=O)O` (stereo not drawn) [20-Carboxy-leukotriene B4] returned a cell number of 103.
Compound `CCC(C)C(O)C(C)C(=O)C(C)C=C(C)CC(C)C1OC(=O)C1CC` (stereo not drawn) [Ebelactone B] yielded a cell number of 104.
Same read-out and setting: for `O=C(NOCC(O)CO)c1ccc(F)c(F)c1Nc1ccc(I)cc1F` (stereo not drawn) the value was 104; for `CC(OC1OCCN(Cc2nc(=O)[nH][nH]2)C1c1ccc(F)cc1)c1cc(C(F)(F)F)cc(C(F)(F)F)c1` (stereo not drawn) [Aprepitant], 96.8.
Still for that read-out and setting: for `COc1ccc(-c2cnc3c(-c4ccsc4)cnn3c2)cc1` [VEGF Receptor 2 Kinase Inhibitor IV] the value was 95.5.
Still for that read-out and setting: the figure for `O=C(O)C1CCCNC1` (racemic) is 103; for `NCC1OC(OC2C(CO)OC(OC3C(O)C(N)CC(N)C3OC3OC(CN)C(O)C(O)C3N)C2O)C(N)C(O)C1O` (stereo not drawn) [Neomycin] it is 93.4 ± 5.1; for `CNCC(O)c1ccc(O)c(O)c1.O=C(O)C(O)C(O)C(=O)O` (single isomer, unassigned; (-)) [(-)-Epinephrine bitartrate] it is 107.
Take `CCCCCCC=CCCCCCCCC(=O)O` [9(E)-Hexadecenoic acid]: the cell number amounted to 97.4.

A further test concerns TDF. The test is described as follows: H1.0 immunofluorescence intensity relative to DMSO (% of DMSO); higher = stronger H1.0 induction, active = 120 or more. Conditions: concentration: 10 µM; 24 h. Put shortly:
as §1
As to `CCCNC(C)C(=O)Nc1ccccc1C.Cl` (stereo not drawn) [Prilocaine hydrochloride], the H1.0 immunofluorescence intensity was 86.9 (inactive).
On the same count and under the same terms, for `COc1ccc(Cl)cc1C(=O)NCCc1ccc(S(=O)(=O)NC(=O)NC2CCCCC2)cc1` [Glyburide] the value was 90.2 (inactive); for `Cc1nc(Nc2ncc(C(=O)Nc3c(C)cccc3Cl)s2)cc(N2CCN(CCO)CC2)n1` [Dasatinib], 107 (inactive); for `NCCCCC(NC(CCc1ccccc1)C(=O)O)C(=O)N1CCCC1C(=O)O` (stereo not drawn) [Lisinopril], 97.2 (inactive).
`CC(=O)O.CSC(N)=NCCCC(N)C(=O)O` [S-Methyl-L-thiocitrulline acetate]: the H1.0 immunofluorescence intensity is 92 (inactive).
Same read-out and setting: the figure for `CCCCCC=CCC=CCC=CCCCCCCC(=O)O` [8(Z), 11(Z), 14(Z)-Eicosatrienoic Acid] is 97.9 (inactive); for `Nc1nc(=O)c2ncn(COC(CO)CO)c2[nH]1` [Ganciclovir] it is 95.2 (inactive).
On the same count and under the same terms, the figure for `CN(C)CCC=C1c2ccccc2COc2ccccc21.Cl` [Doxepin hydrochloride] is 93.1 (inactive); for `Nc1ncnc2n[nH]c(Nc3ccc(F)cc3)c12` it is 90.1 (inactive); for `Br.CN1CCc2cc(O)c(O)cc2C(c2ccccc2)C1` (stereo not drawn) it is 89.8 (inactive).
On the same count and under the same terms, the figure for `Oc1cc(O)c2c(c1)OC(c1ccc(O)c(O)c1)C(O)C2` (single isomer, unassigned; (+)) [(+)-Catechine] is 91.8 (inactive); for `O=C(O)c1cc(N(Cc2ccccc2O)Cc2cc(O)ccc2O)ccc1O` [Lavendustin A] it is 108 (inactive); for `CCC=CCC=CCC=CCC=CCC=CCCCC(=O)O` it is 90.4 (inactive).
For the compound `CC(C)(S)[C@H](N)C(=O)O` [L-Penicillamine], the H1.0 immunofluorescence intensity was 98.5 (inactive).
On to `CC(C)C1C2CCC(C2)C1N.Cl` (stereo not drawn), for which the H1.0 immunofluorescence intensity was 93 (inactive).
The same measure, in the same setting: for `C=CCN1CCc2cc(O)c(O)cc2C(c2ccccc2)C1` (racemic) the value was 90.9 (inactive); for `O=c1sn(-c2cccc3ccccc23)c(=O)n1Cc1ccccc1` [4-benzyl-2-(1-naphthyl)-1,2,4-thiadiazolidine-3,5-dione], 101 (inactive); for `C=CC(N)CCC(=O)O` (racemic), 97.3 (inactive).
With `CCCCCCCCCCCCCCCCC(=O)O` [Heptadecanoic acid], the H1.0 immunofluorescence intensity is 103 (inactive).
Still for that read-out and setting: for `Cl.NC(N)=NCCNS(=O)(=O)c1cccc2cnccc12` [HA-1004 hydrochloride] the value was 87.2 (inactive).
Still for that read-out and setting: for `CN(CC=CC#CC(C)(C)C)Cc1cccc2ccccc12.Cl` the value was 101 (inactive).
Same read-out and setting: the figure for `Cc1cn[nH]c1.Cl` [4-Methylpyrazole hydrochloride] is 98.5 (inactive); for `CCCCCC=CCC=CCC=CCC1OC1CCCC(=O)O` (stereo not drawn) [5,6-Epoxyeicosatrienoic acid] it is 89.4 (inactive); for `CCCCCCCCCCCCCC(=O)NC(C)C(O)c1ccccc1` [D-erythro MAPP] it is 100 (inactive).
As for `Cc1onc(-c2ccccc2)c1C(=O)NC1C(=O)N2C1SC(C)(C)C2C(=O)[O-]` (stereo not drawn) [Oxacillin], the H1.0 immunofluorescence intensity is 91.4 (inactive).
Same read-out and setting: the figure for `CC(Cc1ccc(O)c(O)c1)(NN)C(=O)O.O` (stereo not drawn) [Carbidopa.H2O] is 99.8 (inactive); for `O=c1onc2cnc3ccccc3n12` it is 103 (inactive).
Same read-out and setting: the figure for `CN(C)NN=C1N=CN=C1C(N)=O` [Dacarbazine] is 97.8 (inactive); for `OCc1ccc(-c2nn(Cc3ccccc3)c3ccccc23)o1` it is 98.9 (inactive); for `COc1ccc2c(c1)c(CC(=O)O)c(C)n2Cc1ccc(F)cc1` [1-(4-Fluorobenzyl)-5-methoxy-2-methylindole-3-acetic acid] it is 95.4 (inactive).
As for `O=C(O)CCCCC=CCC(O)C=CC=CC=CC(O)CCCC(=O)O` (stereo not drawn) [20-Carboxy-leukotriene B4], the H1.0 immunofluorescence intensity was 91.1 (inactive).
The same measure, in the same setting: for `CCC(C)C(O)C(C)C(=O)C(C)C=C(C)CC(C)C1OC(=O)C1CC` (stereo not drawn) [Ebelactone B] the value was 99.9 (inactive); for `O=C(NOCC(O)CO)c1ccc(F)c(F)c1Nc1ccc(I)cc1F` (stereo not drawn), 87.3 (inactive); for `CC(OC1OCCN(Cc2nc(=O)[nH][nH]2)C1c1ccc(F)cc1)c1cc(C(F)(F)F)cc(C(F)(F)F)c1` (stereo not drawn) [Aprepitant], 99.3 (inactive).
On the same count and under the same terms, the figure for `COc1ccc(-c2cnc3c(-c4ccsc4)cnn3c2)cc1` [VEGF Receptor 2 Kinase Inhibitor IV] is 89 (inactive).
The same measure, in the same setting: for `O=C(O)C1CCCNC1` (racemic) the value was 97 (inactive).
Regarding `NCC1OC(OC2C(CO)OC(OC3C(O)C(N)CC(N)C3OC3OC(CN)C(O)C(O)C3N)C2O)C(N)C(O)C1O` (stereo not drawn) [Neomycin], the H1.0 immunofluorescence intensity is 100 (inactive).
The same measure, in the same setting: the figure for `CNCC(O)c1ccc(O)c(O)c1.O=C(O)C(O)C(O)C(=O)O` (single isomer, unassigned; (-)) [(-)-Epinephrine bitartrate] is 90.8 (inactive); for `CCCCCCC=CCCCCCCCC(=O)O` [9(E)-Hexadecenoic acid] it is 105 (inactive).
